# Assay outcomes deposited in PubChem by several laboratories.
# m5-HT2A agonist: mouse Htr2a agonists via beta-arrestin recruitment, primary screen, cell-based, luminescence. 5-hydroxytryptamine receptor 2A (Mus musculus), P35363. CHO-K1 mHTR2A beta-arrestin complementation; percent of 30 µM serotonin response. activation, % at 7.6 µM. actives 0.66% (n = 360,000). AID 624169, 2012;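 active means activation above a run cutoff, the mean activation of all tested compounds plus 3 SD, cut at about 14% in these data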;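 further: 0% = plate median of compound wells and 100% = 30 µM serotonin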
# CTSL1 counter: Fasciola hepatica cathepsin L1 inhibitors, primary screen, counter-screen for PFM18AAP inhibitor project, biochemical, QFRET, fluorogenic peptide substrate; recombinant F. hepatica cathepsin L1, Z-Leu-Arg-MCA fluorescence; inhibition, % at 5.96 µM; actives 0.49% (n = 300,000);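 active means inhibition above the mean of all tested compounds plus 3 SD, set per screening campaign, cut at about 17% in these data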;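 further: 0% = plate median of test compound wells and 100% = 1 µM Z-Phe-Ala-diazomethylketone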
# LANA-H2B inh: blockers of LANA interaction with H2A/H2B – biochemical, FP readout, HTS, primary screen; cell-free LANA-H2A/H2B peptide, fluorescence polarization; Protein LANA1 (Human herpesvirus 8 type P (isolate GK18)), Q9QR71; inhibition, % (no concentration beside the values); actives 0.6% (n = 320,000); AID 2629, 2010; in the data active means inhibition mostly above about 10%, no sharp cut-off; inactive means mostly below about 6.7%
# HDAC3 inh: HDAC3 deacetylase inhibitors, primary screen, biochemical, fluorescence, cell-free homogeneous. Histone deacetylase 3 (Homo sapiens), O15379. recombinant HDAC3, fluorogenic peptide/trypsin coupled. inhibition, % at 8.3 µM. actives 0.15% (n = 320,000). AID 2718, 2010; in the data active means inhibition above about 26%, passing the limit was not always enough
# An asterisk follows results filed as active; ? = inconclusive; / = no result given; + = active, no number. An excerpt weighted towards active compounds, which were near 1.7% of everything screened.
SMILES,m5-HT2A agonist,CTSL1 counter,LANA-H2B inh,HDAC3 inh
Cc1c(C)c2ccc(OCC(=O)NCCN3CCOCC3)c(C)c2oc1=O,1,2,2,-32
Cc1ccc(C(=O)Nc2ccc(C(=O)O)cc2NC(=O)c2ccc(C)cc2)cc1,4,-5,1,8
C=CC[C@H](CC(=O)N(CCO)Cc1ccccc1)C(=O)N[C@@H](COC(=O)[C@@H](CC=C)Cc1ccc(F)cc1)Cc1c[nH]c2ccccc12,2,/,/,39*
Cc1cc(S(=O)(=O)N2CCN(CC(=O)NCCc3cccs3)CC2)ccc1Br,6,/,+,10
CC(C)CCN(C)C1CCN(S(=O)(=O)c2cccc(C(F)(F)F)c2)CC1,-2,-1,25*,6
N#CCS(=O)(=O)c1ccccc1,1,3,-1,-1
CC(C)c1nc(SCC(=O)N2CCCCCC2)c2c(=O)n(C)c(=O)n(C)c2n1,4,-3,53*,0
Cc1[nH]c(=O)[nH]c(=O)c1S(=O)(=O)Nc1ccc(Br)cc1F,7,/,0,0
COc1ccc(NC(=O)N(C)C[C@H]2Oc3ccc(NS(=O)(=O)c4ccccc4)cc3C(=O)N([C@H](C)CO)C[C@@H]2C)cc1,3,/,/,/
O=C(O)c1cccc(-c2noc(-c3cccc(Cl)c3)n2)c1,3,/,2,0
O=C(/C=C/c1ccc([N+](=O)[O-])cc1)NCc1ccccn1,5,5,2,8
CCOc1ccc(CCNC(=O)c2cccc(NC3=NC4CS(=O)(=O)CC4S3)c2)cc1OCC (configuration not stated),-2,0,-8,-12
COC(=O)c1ccc(NC(=O)CSc2ccc(-c3ccccn3)nn2)cc1,4,3,0,2
COc1cccc(OCC(O)CNC2CCCC2)c1 (configuration not stated),-3,1,-3,-10
Brc1ccc(C2=CC(c3ccco3)n3nnnc3N2)cc1 (configuration not stated),-5,1,2,0
C=CCn1c(SCC(=O)N2c3ccccc3Sc3ccccc32)nnc1-c1ccco1,5,-1,23*,0
COc1cc(CN(CC2CCCO2)C(=O)c2cccs2)cc(OC)c1OC (configuration not stated),7,18*,/,/
O=C1C(c2ccccc2)=[N+]([O-])c2ccccc21,-1,31*,4,-14
O=C(/C=C/c1ccc(Br)o1)Nc1nccs1,6,12,19*,-4
Cc1ccc(SCC(=O)NC(=O)c2ccccc2Br)c(C)c1,3,/,-1,-2
CCCC(C(=O)NCCC(C)C)N(Cc1ccccc1Cl)C(=O)c1snc(C(N)=O)c1N (configuration not stated),-1,4,3,1
Cc1cccc(C)c1NC(=O)CN(C)C(=O)c1ccc2c(=O)n3c(nc2c1)CCC3,-9,/,15*,-12
Cc1ccc(C(=O)CCS(=O)(=O)c2ccc(Cl)cc2)cc1,-3,13,5,-6
COc1ccccc1CC(=O)N1CCN(S(=O)(=O)c2ccccc2)CC1,-1,1,2,-7
O=C1Cc2ccccc2C(=O)N1CCc1ccccc1,2,67*,0,-1
SMILES,m5-HT2A agonist,CTSL1 counter,LANA-H2B inh,HDAC3 inh
CCOC(=O)Cc1nnc(NC(=O)CSc2nncn2C)s1,-2,0,6,?
CC(C)(C)c1cc[n+](C2=C([O-])c3ccccc3C(=O)/C2=N\S(=O)(=O)c2cccs2)cc1,-2,24*,-3,4
CCN1CCN(S(=O)(=O)c2ccc(Cl)c(C(=O)N(C)CC(=O)Nc3c(C)cccc3C)c2)CC1,-2,/,/,/
CCOc1cc(N2CCOCC2)c(OCC)cc1NC(=O)COC(=O)C1CCCN1S(=O)(=O)c1ccccc1F (configuration not stated),9,/,-1,1
COCCn1c(=NC(=O)c2sc3ccccc3c2Cl)sc2cc(S(N)(=O)=O)ccc21,2,22*,2,-1
O=C(c1cnn(C(=O)c2ccc(O)cc2)c1)c1ccccc1O,/,-3,-2,76*
O=C(N[C@@H](Cc1ccccc1)C(=O)NC1CC1)c1ccc(Cl)cc1,0,3,7,-2
CC(CCc1ccccc1)NC(=O)c1ccc(Cl)nc1 (configuration not stated),0,17*,0,0
Clc1nnc(NC2CCCCC2)c(Cl)c1Cl,3,/,/,/
